This is an account of results in article PMC11006913.

Holding throughout (assay): PBM; 200 nM protein, PBS
What all share (settings): dsDNA, one strand shown

Test [1] addresses ALX3 (Homo sapiens, UniProt O95076 139-225, N203Q).
Test [2] has as its target ALX3 (Homo sapiens, UniProt O95076 139-225, N203S).
Test [3] concerns the target ALX3 (Homo sapiens, UniProt O95076 139-225).
For test [4], the target named is HOXD13 (Homo sapiens, UniProt P35453 263-343, T313R).
In test [5] the target is HOXD13 (Homo sapiens, UniProt P35453 263-343).
For test [6], the target named is ALX3 (Homo sapiens, UniProt O95076 139-225, L168Q).
Test [7] addresses ALX3 (Homo sapiens, UniProt O95076 139-225, L168V).
Another test addresses HOXC10 (Homo sapiens, UniProt Q9NYD6 254-340, K271E).
The target of test [8] is VAX1 (Homo sapiens, UniProt Q5SQQ9 86-172).
Test [9] deals with VAX1 (Homo sapiens, UniProt Q5SQQ9 86-172, T142I).
The target of test [10] is VAX1 (Homo sapiens, UniProt Q5SQQ9 86-172, K157R).
The target in test [11] is HOXD13 (Homo sapiens, UniProt P35453 263-343, T313A).
Chain of HOXD13 (Homo sapiens, UniProt P35453 263-343, T313A) (P35453 263-343 T313A): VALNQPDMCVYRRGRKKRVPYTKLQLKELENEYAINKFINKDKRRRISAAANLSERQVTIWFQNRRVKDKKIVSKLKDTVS

Chain of HOXD13 (Homo sapiens, UniProt P35453 263-343, T313R) (P35453 263-343 T313R): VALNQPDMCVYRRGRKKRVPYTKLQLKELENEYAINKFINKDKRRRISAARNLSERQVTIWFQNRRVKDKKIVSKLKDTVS
Chain of ALX3 (Homo sapiens, UniProt O95076 139-225) (O95076 139-225): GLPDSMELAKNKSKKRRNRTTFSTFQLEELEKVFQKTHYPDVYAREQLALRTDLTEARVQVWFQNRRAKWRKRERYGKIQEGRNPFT
Chain of ALX3 (Homo sapiens, UniProt O95076 139-225, N203S) (O95076 139-225 N203S): as the sequence (O95076 139-225) above, with N65S counted along it
Chain of HOXD13 (Homo sapiens, UniProt P35453 263-343) (P35453 263-343): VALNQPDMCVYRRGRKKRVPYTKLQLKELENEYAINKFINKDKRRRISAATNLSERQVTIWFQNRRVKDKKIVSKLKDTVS
Chain of ALX3 (Homo sapiens, UniProt O95076 139-225, N203Q) (O95076 139-225 N203Q): as the sequence (O95076 139-225) above, with N65Q counted along it
Chain of ALX3 (Homo sapiens, UniProt O95076 139-225, L168V) (O95076 139-225 L168V): as the sequence (O95076 139-225) above, with L30V counted along it
Chain of VAX1 (Homo sapiens, UniProt Q5SQQ9 86-172) (Q5SQQ9 86-172): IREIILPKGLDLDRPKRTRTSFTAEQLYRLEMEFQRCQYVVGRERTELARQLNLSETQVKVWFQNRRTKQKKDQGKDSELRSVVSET
Chain of HOXC10 (Q9NYD6 254-340 K271E): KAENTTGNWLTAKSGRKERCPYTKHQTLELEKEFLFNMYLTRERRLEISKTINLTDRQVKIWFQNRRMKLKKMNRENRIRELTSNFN
Chain of ALX3 (Homo sapiens, UniProt O95076 139-225, L168Q) (O95076 139-225 L168Q): as the sequence (O95076 139-225) above, with L30Q counted along it
Chain of VAX1 (Homo sapiens, UniProt Q5SQQ9 86-172, K157R) (Q5SQQ9 86-172 K157R): as the sequence (Q5SQQ9 86-172) above, with K72R counted along it
Chain of VAX1 (Homo sapiens, UniProt Q5SQQ9 86-172, T142I) (Q5SQQ9 86-172 T142I): as the sequence (Q5SQQ9 86-172) above, with T57I counted along it

Turning to AATATTAA, the binding signal was 8.6 upbm affinity estimate (log intensity, higher = more binding, comparable within an allelic series) in the test with ALX3 [1] and 8.69 upbm affinity estimate (log intensity, higher = more binding, comparable within an allelic series) with ALX3 [2].
With ATTTGACC, the binding signal was 8.13 upbm affinity estimate (log intensity, higher = more binding, comparable within an allelic series) in the test with ALX3 [1]; 9.49 upbm affinity estimate (log intensity, higher = more binding, comparable within an allelic series) in the test with ALX3 [3]; 8.24 upbm affinity estimate (log intensity, higher = more binding, comparable within an allelic series) with ALX3 [2].
On to ATTATTTA, for which the binding signal with ALX3 [1] is 8.54 upbm affinity estimate (log intensity, higher = more binding, comparable within an allelic series); in the test with ALX3 [2] it was 8.69 upbm affinity estimate (log intensity, higher = more binding, comparable within an allelic series).
Turning to GAATATCA, the binding signal in the test with ALX3 [1] is 8.19 upbm affinity estimate (log intensity, higher = more binding, comparable within an allelic series); with ALX3 [3], 8.71 upbm affinity estimate (log intensity, higher = more binding, comparable within an allelic series); with ALX3 [2], 8.23 upbm affinity estimate (log intensity, higher = more binding, comparable within an allelic series).
Turning to ATCGCTAA, the binding signal with ALX3 [1] is 8.25 upbm affinity estimate (log intensity, higher = more binding, comparable within an allelic series); in the test with ALX3 [3], 9.67 upbm affinity estimate (log intensity, higher = more binding, comparable within an allelic series); with ALX3 [2], 8.28 upbm affinity estimate (log intensity, higher = more binding, comparable within an allelic series).
Consider AGTTAATA, for which the binding signal in the test with ALX3 [1] is 8.54 upbm affinity estimate (log intensity, higher = more binding, comparable within an allelic series); in the test with ALX3 [2] it was 8.65 upbm affinity estimate (log intensity, higher = more binding, comparable within an allelic series).
With AACTTCAT, the binding signal in the test with HOXD13 [4] was 10.1 upbm affinity estimate (log intensity, higher = more binding, comparable within an allelic series); with HOXD13 [5] it was 10.6 upbm affinity estimate (log intensity, higher = more binding, comparable within an allelic series).
Turning to CCTATTAC, the binding signal with ALX3 [1] was 8.28 upbm affinity estimate (log intensity, higher = more binding, comparable within an allelic series); with ALX3 [3], 10.8 upbm affinity estimate (log intensity, higher = more binding, comparable within an allelic series); with ALX3 [2], 8.28 upbm affinity estimate (log intensity, higher = more binding, comparable within an allelic series).
As to GGCAGTTA, the binding signal was 8.06 upbm affinity estimate (log intensity, higher = more binding, comparable within an allelic series) with ALX3 [1]; 9.02 upbm affinity estimate (log intensity, higher = more binding, comparable within an allelic series) in the test with ALX3 [3]; 8.19 upbm affinity estimate (log intensity, higher = more binding, comparable within an allelic series) with ALX3 [6]; 8.14 upbm affinity estimate (log intensity, higher = more binding, comparable within an allelic series) with ALX3 [7]; 8.16 upbm affinity estimate (log intensity, higher = more binding, comparable within an allelic series) in the test with ALX3 [2].
Take TATAAACA: the binding signal with HOXD13 [4] is 10.7 upbm affinity estimate (log intensity, higher = more binding, comparable within an allelic series).
On to CATCTTAA, for which the binding signal is 10.1 upbm affinity estimate (log intensity, higher = more binding, comparable within an allelic series) in the test with HOXD13 [4] and 10.5 upbm affinity estimate (log intensity, higher = more binding, comparable within an allelic series) in the test with HOXD13 [5].
In the case of ATATTCAA, the binding signal with ALX3 [1] was 8.33 upbm affinity estimate (log intensity, higher = more binding, comparable within an allelic series); with ALX3 [3], 9.13 upbm affinity estimate (log intensity, higher = more binding, comparable within an allelic series); with ALX3 [7], 8.63 upbm affinity estimate (log intensity, higher = more binding, comparable within an allelic series).
Consider TCCATAAA, for which the binding signal with HOXC10 was 11.4 upbm affinity estimate (log intensity, higher = more binding, comparable within an allelic series).
As to CCCTGACC, the binding signal is 7.22 upbm affinity estimate (log intensity, higher = more binding, comparable within an allelic series) with VAX1 [8]; 7.35 upbm affinity estimate (log intensity, higher = more binding, comparable within an allelic series) with VAX1 [9]; 7.27 upbm affinity estimate (log intensity, higher = more binding, comparable within an allelic series) in the test with VAX1 [10].
Regarding AAGGCGAG, the binding signal with HOXD13 [4] was 9.65 upbm affinity estimate (log intensity, higher = more binding, comparable within an allelic series); in the test with HOXD13 [5], 9.72 upbm affinity estimate (log intensity, higher = more binding, comparable within an allelic series); in the test with HOXD13 [11] it was 9.78 upbm affinity estimate (log intensity, higher = more binding, comparable within an allelic series).
Turning to GCCACGGA, the binding signal with HOXD13 [4] is 9.56 upbm affinity estimate (log intensity, higher = more binding, comparable within an allelic series); in the test with HOXD13 [5], 9.61 upbm affinity estimate (log intensity, higher = more binding, comparable within an allelic series); in the test with HOXD13 [11], 9.69 upbm affinity estimate (log intensity, higher = more binding, comparable within an allelic series).
As for GCACCGGA, the binding signal in the test with HOXD13 [4] is 9.55 upbm affinity estimate (log intensity, higher = more binding, comparable within an allelic series); with HOXD13 [5], 9.43 upbm affinity estimate (log intensity, higher = more binding, comparable within an allelic series); in the test with HOXD13 [11] it was 9.61 upbm affinity estimate (log intensity, higher = more binding, comparable within an allelic series).
For the sequence CCCTGGAG, the binding signal with HOXD13 [4] was 9.64 upbm affinity estimate (log intensity, higher = more binding, comparable within an allelic series); in the test with HOXD13 [5], 9.55 upbm affinity estimate (log intensity, higher = more binding, comparable within an allelic series); with HOXD13 [11], 9.78 upbm affinity estimate (log intensity, higher = more binding, comparable within an allelic series).
With GAAGGCCC, the binding signal was 9.62 upbm affinity estimate (log intensity, higher = more binding, comparable within an allelic series) with HOXD13 [4]; 9.68 upbm affinity estimate (log intensity, higher = more binding, comparable within an allelic series) in the test with HOXD13 [5]; 9.79 upbm affinity estimate (log intensity, higher = more binding, comparable within an allelic series) in the test with HOXD13 [11].
Take AAGGGGGG: the binding signal with HOXD13 [4] was 9 upbm affinity estimate (log intensity, higher = more binding, comparable within an allelic series); with HOXD13 [5], 9.33 upbm affinity estimate (log intensity, higher = more binding, comparable within an allelic series); with HOXD13 [11] it was 9.26 upbm affinity estimate (log intensity, higher = more binding, comparable within an allelic series).
With GCTCGTAA, the binding signal was 10.6 upbm affinity estimate (log intensity, higher = more binding, comparable within an allelic series) with HOXD13 [4]; 11.9 upbm affinity estimate (log intensity, higher = more binding, comparable within an allelic series) with HOXD13 [5]; 11.7 upbm affinity estimate (log intensity, higher = more binding, comparable within an allelic series) in the test with HOXD13 [11].
Consider GGAGCAAC, for which the binding signal with HOXD13 [4] is 9.51 upbm affinity estimate (log intensity, higher = more binding, comparable within an allelic series); with HOXD13 [5], 9.53 upbm affinity estimate (log intensity, higher = more binding, comparable within an allelic series); with HOXD13 [11], 9.56 upbm affinity estimate (log intensity, higher = more binding, comparable within an allelic series).
As to ATATAAAC, the binding signal with HOXD13 [4] was 10.8 upbm affinity estimate (log intensity, higher = more binding, comparable within an allelic series); with HOXD13 [5], 11.8 upbm affinity estimate (log intensity, higher = more binding, comparable within an allelic series); with HOXD13 [11] it was 11.5 upbm affinity estimate (log intensity, higher = more binding, comparable within an allelic series).
On to CCAGTCCG, for which the binding signal is 9.56 upbm affinity estimate (log intensity, higher = more binding, comparable within an allelic series) with HOXD13 [4]; 9.53 upbm affinity estimate (log intensity, higher = more binding, comparable within an allelic series) with HOXD13 [5]; 9.68 upbm affinity estimate (log intensity, higher = more binding, comparable within an allelic series) with HOXD13 [11].
For CAGGCGAC, the binding signal in the test with HOXD13 [4] is 9.59 upbm affinity estimate (log intensity, higher = more binding, comparable within an allelic series); in the test with HOXD13 [5], 9.52 upbm affinity estimate (log intensity, higher = more binding, comparable within an allelic series); with HOXD13 [11] it was 9.66 upbm affinity estimate (log intensity, higher = more binding, comparable within an allelic series).
For the sequence AGGAGGGG, the binding signal in the test with HOXD13 [4] was 9.43 upbm affinity estimate (log intensity, higher = more binding, comparable within an allelic series); with HOXD13 [5], 9.61 upbm affinity estimate (log intensity, higher = more binding, comparable within an allelic series); with HOXD13 [11], 9.63 upbm affinity estimate (log intensity, higher = more binding, comparable within an allelic series).
As to CACCGGTG, the binding signal with HOXD13 [4] was 9.69 upbm affinity estimate (log intensity, higher = more binding, comparable within an allelic series); in the test with HOXD13 [5] it was 9.58 upbm affinity estimate (log intensity, higher = more binding, comparable within an allelic series); in the test with HOXD13 [11], 9.72 upbm affinity estimate (log intensity, higher = more binding, comparable within an allelic series).
As to GGGCCGGA, the binding signal is 9.43 upbm affinity estimate (log intensity, higher = more binding, comparable within an allelic series) with HOXD13 [4]; 9.41 upbm affinity estimate (log intensity, higher = more binding, comparable within an allelic series) with HOXD13 [5]; 9.47 upbm affinity estimate (log intensity, higher = more binding, comparable within an allelic series) with HOXD13 [11].
For the sequence TTGTAAAA, the binding signal with HOXD13 [4] is 10.7 upbm affinity estimate (log intensity, higher = more binding, comparable within an allelic series); in the test with HOXD13 [5], 11.8 upbm affinity estimate (log intensity, higher = more binding, comparable within an allelic series); with HOXD13 [11], 11.6 upbm affinity estimate (log intensity, higher = more binding, comparable within an allelic series).
CACCGCCA: the binding signal with HOXD13 [4] is 9.56 upbm affinity estimate (log intensity, higher = more binding, comparable within an allelic series); in the test with HOXD13 [5], 9.65 upbm affinity estimate (log intensity, higher = more binding, comparable within an allelic series); with HOXD13 [11] it was 9.8 upbm affinity estimate (log intensity, higher = more binding, comparable within an allelic series).
As to GGCCGGCA, the binding signal was 9.49 upbm affinity estimate (log intensity, higher = more binding, comparable within an allelic series) in the test with HOXD13 [4]; 9.56 upbm affinity estimate (log intensity, higher = more binding, comparable within an allelic series) with HOXD13 [5]; 9.65 upbm affinity estimate (log intensity, higher = more binding, comparable within an allelic series) with HOXD13 [11].
Turning to CCGTAAAA, the binding signal with HOXD13 [4] is 10.5 upbm affinity estimate (log intensity, higher = more binding, comparable within an allelic series); with HOXD13 [5], 11.8 upbm affinity estimate (log intensity, higher = more binding, comparable within an allelic series); with HOXD13 [11] it was 11.6 upbm affinity estimate (log intensity, higher = more binding, comparable within an allelic series).
For the sequence GGCCCACC, the binding signal with HOXD13 [4] was 9.47 upbm affinity estimate (log intensity, higher = more binding, comparable within an allelic series); in the test with HOXD13 [5] it was 9.38 upbm affinity estimate (log intensity, higher = more binding, comparable within an allelic series); with HOXD13 [11], 9.5 upbm affinity estimate (log intensity, higher = more binding, comparable within an allelic series).
